Source: PubChem BioAssay

assay: modulators of MEP2-GFP levels in yeast, confirmation, S. cerevisiae, flow cytometry GFP, cherry picks (AID 2272);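 also: ratio of well signal to plate DMSO mean so 100% equals DMSO level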; conditions: S. cerevisiae MEP2-GFP strain, 3 h, at 10 µM, stronger effect = higher value;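 active = GFP response above 150% of the DMSO control; inconclusive = Fewer than 70 cells counted for a yeast strain; inactive = the rest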

GFP response vs DMSO, inactive:
O=C(Nc1ccc(NC(=O)c2cc3ccccc3o2)cc1)c1ccc2c(c1)OCCO2 103%
Cc1ncc2c(n1)-c1cc(F)ccc1SC2 109%
Cc1ccc(S(=O)(=O)Cc2cc(F)c([N+](=O)[O-])cc2[N+](=O)[O-])cc1 127%
C/C(CC(=O)Nc1cc(C)ccn1)=N\NC(=O)c1cccc(F)c1 100%
CN=C(NC)SC1CC(=O)N(c2ccccc2)C1=O (stereo unspecified) 97.8%
O=C1/C(=C\c2ccc(O)c(O)c2)SC(=S)N1Cc1ccccc1 141%
COc1cc(/C=C2\C(=O)N(CCC#N)N=C2C)c(Br)cc1OC(C)C 107%
CCn1c(=O)c(C(=O)Nc2nc3ccccc3[nH]2)c(O)c2ccccc21 159%
CC1CN(c2nc3ccccn3c(=O)c2/C=C(\C#N)C(N)=O)CC(C)O1 (stereo unspecified) 106%
CCOC(=O)CSC1=NC(=O)/C(=C\c2ccc(Cl)cc2)S1 103%
O=C(N/N=C/c1ccccc1Cl)c1cccc(F)c1 101%
CCN(CC)CCNC(=O)Cn1c(-c2ccccn2)nc2ccccc21 100%
COc1ccc(N2C(=O)C(Cl)=C(Nc3ccccc3OC)C2=O)cc1 105%
COc1ccc(C(=O)/C=C/c2ccccc2C(F)(F)F)cc1 100%
O=C(COc1ccc(F)cc1Cl)Nc1nc(-c2ccccn2)cs1 110%
COc1ccc(/C=N/NC(=O)C2(C)NC(C)(C)Cc3ccccc32)cc1 (stereo unspecified) 96.2%
